# Source: PubChem BioAssay (NCI)
# The panel holds about 79,000 compounds, 15% with a hit somewhere; the sample as a whole holds those more often. Unmarked numbers belong to inactive results. Active and inactive are the calls of the source. Cut-off read from the data, not from the text of the source: active = growth inhibition above about 70%; inactive = the rest.
# Experiments:
# [1] = NCI Yeast Anticancer Drug Screen. Data for the rad52 strain (AID 147);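 note: 0% = growth of vehicle-treated control cultures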; conditions: S. cerevisiae rad52 mutant growth inhibition, stronger effect = higher value
# How it was run: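 The repair-mutant yeast strain was incubated with compounds, then growth was read and inhibition derived relative to vehicle.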
# [2] = NCI Yeast Anticancer Drug Screen. Data for the wt1 strain (AID 149);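 note: 0% = growth of vehicle-treated wt1 cultures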; conditions: S. cerevisiae wt1 strain (SPY 50644) growth inhibition, stronger effect = higher value
# How it was run: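 Each compound is tested on wt1 yeast and the loss of growth versus vehicle gives the inhibition value.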
# [3] = NCI Yeast Anticancer Drug Screen. Data for the rad50EPP+ strain (AID 151);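 note: 0% = growth of vehicle-treated control cultures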; conditions: S. cerevisiae rad50 mutant strain, stronger effect = higher value
# How it was run: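 Vehicle-normalised growth inhibition; rad50EPP+ yeast strain, altered in DNA damage repair, compound-treated.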
# [4] = NCI Yeast Anticancer Drug Screen. Data for the mgt1 strain (AID 153); conditions: S. cerevisiae mgt1 mutant growth inhibition, stronger effect = higher value
# How it was run: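 Vehicle-normalized growth inhibition is determined in mgt1 yeast, a strain selected for a defined alteration in DNA repair or cell cycle control.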
# [5] = NCI Yeast Anticancer Drug Screen. Data for the rad50 strain (AID 155);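 note: 0% = growth of vehicle-only cultures of the same strain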; conditions: S. cerevisiae rad50 strain growth inhibition, stronger effect = higher value
# How it was run: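 Vehicle-treated cultures provide the reference for the growth inhibition reported for compound-exposed, repair-deficient yeast.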
# [6] = NCI Yeast Anticancer Drug Screen. Data for the mec2-1 strain (AID 157); conditions: S. cerevisiae mec2-1 strain, stronger effect = higher value
# How it was run: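 Mutant yeast (mec2-1) grown with compound; growth inhibition relative to vehicle control reported.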
# [7] = NCI Yeast Anticancer Drug Screen. Data for the rad14 strain (AID 159);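 note: 0% = growth of vehicle-treated control cultures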; conditions: S. cerevisiae rad14 strain growth inhibition, stronger effect = higher value
# How it was run: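 Inhibition of growth is reported for a repair-deficient yeast mutant following compound treatment, calculated relative to cultures that received vehicle.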
# [8] = NCI Yeast Anticancer Drug Screen. Data for the sgs1 mgt1 strain (AID 161);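 note: 0% = growth of cultures given vehicle only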; conditions: S. cerevisiae sgs1 mgt1 strain, stronger effect = higher value
# How it was run: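 Compounds are added to genetically altered yeast, and growth is compared with cultures given vehicle alone to give percent inhibition.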
# [9] = NCI Yeast Anticancer Drug Screen. Data for the CLN2oe strain (AID 163);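 note: 0% = growth of vehicle-only control cultures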; conditions: S. cerevisiae CLN2oe strain, stronger effect = higher value
# How it was run: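 Compounds are applied to yeast harbouring a defined cell-cycle control change; reduced growth compared with vehicle-treated controls gives the value.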
# [10] = NCI Yeast Anticancer Drug Screen. Data for the cln2 rad14 strain (AID 165);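 note: 0% = growth equal to vehicle treated cultures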; conditions: S. cerevisiae cln2 rad14 strain, stronger effect = higher value
# How it was run: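 Readout is yeast growth inhibition versus vehicle-treated controls, using a strain with cln2 and rad14 alterations exposed to compound.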
# [11] = NCI Yeast Anticancer Drug Screen. Data for the bub3 strain (AID 167); conditions: S. cerevisiae bub3 mutant strain, stronger effect = higher value
# How it was run: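 Mutant yeast screening strain plus compound; vehicle-treated cultures serve as the 0% inhibition reference.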
# [12] = NCI Yeast Anticancer Drug Screen. Data for the wt2 strain (AID 169); conditions: S. cerevisiae wt2 strain growth inhibition, stronger effect = higher value
# How it was run: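 Against vehicle-treated controls, the growth of yeast exposed to each compound was compared, and the inhibition was recorded.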
# [13] = NCI Yeast Anticancer Drug Screen. Data for the mlh1 strain (AID 171);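 note: 0% = growth of vehicle-treated control cultures of the same strain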; conditions: S. cerevisiae mlh1 strain growth inhibition, stronger effect = higher value
# How it was run: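 Measured: yeast growth. Reference: vehicle-treated controls. Organism: strain with a defined alteration affecting DNA damage repair or cell cycle control, treated with compound.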
# [14] = NCI Yeast Anticancer Drug Screen. Data for the sgs1 strain (AID 173);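 note: 0% = growth of vehicle-only control cultures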; conditions: S. cerevisiae sgs1 mutant, stronger effect = higher value
# How it was run: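 Each compound was added to cultures of the altered yeast strain. Growth was recorded, and inhibition was derived by comparison with vehicle controls.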
# [15] = NCI Yeast Anticancer Drug Screen. Data for the mlh1 rad18 strain (AID 175); conditions: S. cerevisiae mlh1 rad18 strain growth inhibition, stronger effect = higher value
# How it was run: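 Genetically defined yeast (DNA repair-deficient) exposed to compounds; growth inhibition determined relative to vehicle.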
# [16] = NCI Yeast Anticancer Drug Screen. Data for the rad18 strain (AID 177); conditions: S. cerevisiae rad18 mutant growth inhibition, stronger effect = higher value
# How it was run: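 Vehicle-treated cultures served as the baseline for scoring compound-induced growth inhibition in DNA-repair-mutant yeast.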
# [17] = at 5.0 µM (retest, dose inferred, filed as 0.5)
# [18] = at 50.0 µM (retest, dose inferred, filed as 5.0)
structure (smiles),measurement,setting,value
CCCCc1ccc(-n2c(C)c(COC(=O)NC)c(COC(=O)NC)c2C)cc1,growth inhibition,[1]; at 1.2 µM,-40%
same,growth inhibition,[1]; at 3.7 µM,-10%
same,growth inhibition,[1]; at 11.0 µM,5%
same,growth inhibition,[1]; at 33.0 µM,98% (active)
same,growth inhibition,[1]; at 100.0 µM,93% (active)
same,growth inhibition,[2]; at 1.2 µM,-48%
same,growth inhibition,[2]; at 3.7 µM,-44%
same,growth inhibition,[2]; at 11.0 µM,-13%
same,growth inhibition,[2]; at 33.0 µM,99% (active)
same,growth inhibition,[2]; at 100.0 µM,91% (active)
same,growth inhibition,[3]; at 1.2 µM,-18%
same,growth inhibition,[3]; at 3.7 µM,-13%
same,growth inhibition,[3]; at 11.0 µM,-6%
same,growth inhibition,[3]; at 33.0 µM,90% (active)
same,growth inhibition,[3]; at 100.0 µM,92% (active)
same,growth inhibition,[4]; at 1.2 µM,-43%
same,growth inhibition,[4]; at 3.7 µM,-41%
same,growth inhibition,[4]; at 11.0 µM,19%
same,growth inhibition,[4]; at 33.0 µM,99% (active)
same,growth inhibition,[4]; at 100.0 µM,94% (active)
same,growth inhibition,[5]; at 1.2 µM,-36%
same,growth inhibition,[5]; at 3.7 µM,-30%
same,growth inhibition,[5]; [17],19%
same,growth inhibition,[5]; at 11.0 µM,31%
same,growth inhibition,[5]; at 33.0 µM,93% (active)
same,growth inhibition,[5]; [18],95% (active)
same,growth inhibition,[5]; at 50.0 µM,90.6% (active)
same,growth inhibition,[5]; at 100.0 µM,90% (active)
same,growth inhibition,[6]; at 1.2 µM,-28%
same,growth inhibition,[6]; at 3.7 µM,-21%
same,growth inhibition,[6]; [17],14%
same,growth inhibition,[6]; at 11.0 µM,24%
same,growth inhibition,[6]; at 33.0 µM,99% (active)
same,growth inhibition,[6]; [18],98% (active)
same,growth inhibition,[6]; at 50.0 µM,92.6% (active)
same,growth inhibition,[6]; at 100.0 µM,93% (active)
same,growth inhibition,[7]; at 1.2 µM,-29%
same,growth inhibition,[7]; at 3.7 µM,-11%
same,growth inhibition,[7]; at 11.0 µM,89% (active)
same,growth inhibition,[7]; at 33.0 µM,97% (active)
same,growth inhibition,[7]; at 100.0 µM,89% (active)
same,growth inhibition,[8]; [17],26%
same,growth inhibition,[8]; [18],57%
same,growth inhibition,[8]; at 50.0 µM,88.5% (active)
same,growth inhibition,[9]; at 1.2 µM,-23%
same,growth inhibition,[9]; at 3.7 µM,-1%
same,growth inhibition,[9]; at 11.0 µM,5%
same,growth inhibition,[9]; at 33.0 µM,97% (active)
same,growth inhibition,[9]; at 100.0 µM,94% (active)
same,growth inhibition,[10]; [17],21%
same,growth inhibition,[10]; [18],-28%
same,growth inhibition,[10]; at 50.0 µM,81.5% (active)
same,growth inhibition,[11]; at 1.2 µM,-36%
same,growth inhibition,[11]; at 3.7 µM,-39%
same,growth inhibition,[11]; [17],11%
same,growth inhibition,[11]; at 11.0 µM,56%
same,growth inhibition,[11]; at 33.0 µM,99% (active)
same,growth inhibition,[11]; [18],4%
same,growth inhibition,[11]; at 50.0 µM,85.5% (active)
same,growth inhibition,[11]; at 100.0 µM,88% (active)
same,growth inhibition,[12]; at 1.2 µM,-24%
same,growth inhibition,[12]; at 3.7 µM,-10%
same,growth inhibition,[12]; at 11.0 µM,5%
same,growth inhibition,[12]; at 33.0 µM,98% (active)
same,growth inhibition,[12]; at 100.0 µM,94% (active)
same,growth inhibition,[13]; at 1.2 µM,-39%
same,growth inhibition,[13]; at 3.7 µM,-18%
same,growth inhibition,[13]; at 11.0 µM,83% (active)
same,growth inhibition,[13]; at 33.0 µM,97% (active)
same,growth inhibition,[13]; at 100.0 µM,87% (active)
same,growth inhibition,[14]; at 1.2 µM,-3%
same,growth inhibition,[14]; at 3.7 µM,-2%
same,growth inhibition,[14]; at 11.0 µM,47%
same,growth inhibition,[14]; at 33.0 µM,98% (active)
same,growth inhibition,[14]; at 100.0 µM,91% (active)
same,growth inhibition,[15]; [17],18%
same,growth inhibition,[15]; [18],98% (active)
same,growth inhibition,[15]; at 50.0 µM,91.2% (active)
same,growth inhibition,[16]; at 1.2 µM,-27%
same,growth inhibition,[16]; at 3.7 µM,-1%
same,growth inhibition,[16]; at 11.0 µM,59%
same,growth inhibition,[16]; at 33.0 µM,95% (active)
same,growth inhibition,[16]; at 100.0 µM,77% (active)
O=C(NCCCNCCN1C(=O)c2cccc3cc([N+](=O)[O-])cc(c23)C1=O)c1cc(-c2ccccc2)nc2ccccc12,growth inhibition,[1]; at 1.2 µM,-2%
same,growth inhibition,[1]; at 3.7 µM,2%
same,growth inhibition,[1]; at 11.0 µM,6%
same,growth inhibition,[1]; at 33.0 µM,38%
same,growth inhibition,[1]; at 100.0 µM,98% (active)
same,growth inhibition,[2]; at 1.2 µM,0%
same,growth inhibition,[2]; at 3.7 µM,-1%
same,growth inhibition,[2]; at 11.0 µM,-2%
same,growth inhibition,[2]; at 33.0 µM,-6%
same,growth inhibition,[2]; at 100.0 µM,96% (active)
same,growth inhibition,[3]; at 1.2 µM,0%
same,growth inhibition,[3]; at 3.7 µM,2%
same,growth inhibition,[3]; at 11.0 µM,8%
same,growth inhibition,[3]; at 33.0 µM,19%
same,growth inhibition,[3]; at 100.0 µM,57%
same,growth inhibition,[4]; at 1.2 µM,-1%
same,growth inhibition,[4]; at 3.7 µM,0%
same,growth inhibition,[4]; at 11.0 µM,-1%
same,growth inhibition,[4]; at 33.0 µM,8%
same,growth inhibition,[4]; at 100.0 µM,99% (active)
same,growth inhibition,[5]; at 1.2 µM,-2%
same,growth inhibition,[5]; at 3.7 µM,2%
same,growth inhibition,[5]; [17],-11%
same,growth inhibition,[5]; at 11.0 µM,8%
same,growth inhibition,[5]; at 33.0 µM,64%
same,growth inhibition,[5]; [18],98% (active)
same,growth inhibition,[5]; at 50.0 µM,94.3% (active)
same,growth inhibition,[5]; at 100.0 µM,99% (active)
same,growth inhibition,[6]; at 1.2 µM,0%
same,growth inhibition,[6]; at 3.7 µM,-1%
same,growth inhibition,[6]; [17],-1%
same,growth inhibition,[6]; at 11.0 µM,0%
same,growth inhibition,[6]; at 33.0 µM,5%
same,growth inhibition,[6]; [18],86% (active)
same,growth inhibition,[6]; at 50.0 µM,91% (active)
same,growth inhibition,[6]; at 100.0 µM,99% (active)
same,growth inhibition,[7]; at 1.2 µM,-1%
same,growth inhibition,[7]; at 3.7 µM,-1%
same,growth inhibition,[7]; at 11.0 µM,4%
same,growth inhibition,[7]; at 33.0 µM,21%
same,growth inhibition,[7]; at 100.0 µM,99% (active)
same,growth inhibition,[8]; [17],-2%
same,growth inhibition,[8]; [18],96% (active)
same,growth inhibition,[8]; at 50.0 µM,93.5% (active)
same,growth inhibition,[9]; at 1.2 µM,1%
same,growth inhibition,[9]; at 3.7 µM,3%
same,growth inhibition,[9]; at 11.0 µM,-4%
same,growth inhibition,[9]; at 33.0 µM,10%
same,growth inhibition,[9]; at 100.0 µM,98% (active)
same,growth inhibition,[10]; [17],33%
same,growth inhibition,[10]; [18],78% (active)
same,growth inhibition,[10]; at 50.0 µM,93.6% (active)
same,growth inhibition,[11]; at 1.2 µM,-4%
same,growth inhibition,[11]; at 3.7 µM,0%
same,growth inhibition,[11]; [17],-9%
same,growth inhibition,[11]; at 11.0 µM,2%
same,growth inhibition,[11]; at 33.0 µM,9%
same,growth inhibition,[11]; [18],97% (active)
same,growth inhibition,[11]; at 50.0 µM,93.3% (active)
same,growth inhibition,[11]; at 100.0 µM,98% (active)
same,growth inhibition,[12]; at 1.2 µM,-1%
same,growth inhibition,[12]; at 3.7 µM,-1%
same,growth inhibition,[12]; at 11.0 µM,-2%
same,growth inhibition,[12]; at 33.0 µM,-2%
same,growth inhibition,[12]; at 100.0 µM,99% (active)
same,growth inhibition,[13]; at 1.2 µM,-3%
same,growth inhibition,[13]; at 3.7 µM,1%
same,growth inhibition,[13]; at 11.0 µM,1%
same,growth inhibition,[13]; at 33.0 µM,9%
same,growth inhibition,[13]; at 100.0 µM,99% (active)
same,growth inhibition,[14]; at 1.2 µM,-1%
same,growth inhibition,[14]; at 3.7 µM,1%
same,growth inhibition,[14]; at 11.0 µM,2%
same,growth inhibition,[14]; at 33.0 µM,17%
same,growth inhibition,[14]; at 100.0 µM,98% (active)
same,growth inhibition,[15]; [17],-1%
same,growth inhibition,[15]; [18],97% (active)
same,growth inhibition,[15]; at 50.0 µM,97.6% (active)
same,growth inhibition,[16]; at 1.2 µM,-3%
same,growth inhibition,[16]; at 3.7 µM,-2%
same,growth inhibition,[16]; at 11.0 µM,-1%
same,growth inhibition,[16]; at 33.0 µM,10%
same,growth inhibition,[16]; at 100.0 µM,99% (active)
